Consider seven compounds from PubChem BioAssay (EPA / NIEHS).

Results filed as inconclusive are left out. Active and inactive are the calls of the source. How the source made its calls, unless noted: active means hit-call score of the fitted dose curve at least 0.9, where 1 is the maximum; inactive means score below 0.9.

Assay [1] is described as follows: ATG_CRE_CIS: Attagene CIS-FACTORIAL HepG2 Assay for human cAMP Responsive Element (CRE) binding protein 3 (AID 2282926). The conditions noted are these: HepG2 CRE cis-reporter, Attagene multiplexed mRNA; actives raise or lower the signal. In short, it runs like this:
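Induced reporter mRNA from a CRE cis element, measured in HepG2 among many multiplexed units at 24 h. Detection used RT-PCR plus capillary electrophoresis of fluorescent fragments; DMSO served as negative control.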

Assay [2] can be described thus: ATG_CMV_CIS: Attagene CIS-FACTORIAL HepG2 Assay for human CMV (Internal Marker) (AID 2282928).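 Further: endpoint acts as a background internal control marker rather than a target.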 The conditions noted are these: HepG2 CMV promoter reporter, transcription factor profiling; actives raise or lower the signal. Put shortly: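 Readout: fluorescent reporter cDNA fragments separated by capillary electrophoresis after RT-PCR and HpaI cut. Cells: HepG2 carrying transfected cis-promoter reporter constructs, dosed 24 h. Endpoint serves as background internal-marker control, fit bidirectionally versus DMSO.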

Assay [3] has as its target Aryl hydrocarbon receptor (Homo sapiens) (UniProt P35869). Description: ATG_Ahr_CIS: Attagene CIS-FACTORIAL HepG2 Assay for human Aryl Hydrocarbon Receptor (Ahr) (AID 2282930). The conditions noted are these: HepG2 AhR cis-factorial reporter transcription; actives raise or lower the signal. In short, it runs like this: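 Read-out: reporter mRNA quantified by RT-PCR with fluorescent primer extension and capillary electrophoresis. Human HepG2 liver cells carried transfected cis-promoter reporter units and were exposed to chemical for 24 h; gain or loss fitted relative to DMSO.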

A short description of assay [4]: ATG_AP_1_CIS: Attagene CIS-FACTORIAL HepG2 Assay for human Activator Protein 1 (AP-1) (AID 2282931). The conditions noted are these: HepG2 Attagene cis-factorial AP-1 reporter mRNA; actives raise or lower the signal. In short, it runs like this:
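HepG2, transient cis-reporter transfection; 24 h; readout RT-PCR/CE fluorescence; DMSO baseline, gain and loss fitted.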

Assay [5] can be described thus: ATG_BRE_CIS: Attagene CIS-FACTORIAL HepG2 Assay for human Bone Morphogenetic Protein (BMP) Response Element (BRE) (AID 2282933). The conditions noted are these: HepG2 BMP response element reporter, Attagene transcription factor profiling; actives raise or lower the signal. Put shortly: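 Read-out: reporter mRNA induction quantified by RT-PCR and capillary electrophoresis after 24 h chemical exposure of transfected HepG2 cells. Endogenous factor activity on the BMP response element; gain or loss fitted against DMSO baseline.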

A short description of assay [6]: ATG_Ets_CIS: Attagene CIS-FACTORIAL HepG2 Assay for human Erythroblast Transformation Specific (ETS) (AID 2282941). The conditions noted are these: HepG2 ETS cis-reporter transcription, actives raise or lower the signal. In short, it runs like this:
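RT-PCR/capillary electrophoresis fluorescence read-out of reporter mRNA; HepG2 transient multi-reporter transfection; 24 h compound exposure; gain or loss of signal fitted bidirectionally relative to DMSO.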

The target in assay [7] is Hepatocyte nuclear factor 3-beta (Homo sapiens) (UniProt Q9Y261). The experiment in a line: ATG_FoxA2_CIS: Attagene CIS-FACTORIAL HepG2 Assay for human Forkhead box A2 (FOXA2) (AID 2282942). The conditions noted are these: HepG2 cis-reporter transcription factor activity, 24 h; actives raise or lower the signal. Put shortly: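 24 h dosing of HepG2 bearing cis-reporter constructs; mRNA readout by RT-PCR/CE fluorescence; bidirectional fit, DMSO baseline.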

Assay [8] can be described thus: ATG_FoxO_CIS: Attagene CIS-FACTORIAL HepG2 Assay for human Forkhead box O (FoxO) (AID 2282943). The conditions noted are these: HepG2 Attagene cis-reporter, FoxO element, mRNA; actives raise or lower the signal. In short, it runs like this:
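Read-out: fluorescence of 6-FAM-labelled reporter cDNA fragments resolved by capillary electrophoresis. Transiently transfected HepG2 cells were dosed for 24 h; activity fitted in both directions relative to DMSO controls.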

Assay [9] is described as follows: ATG_GATA_CIS: Attagene CIS-FACTORIAL HepG2 Assay for human GATA Binding Protein (AID 2282944). The conditions noted are these: HepG2 GATA cis-element reporter, Attagene multiplex mRNA; actives raise or lower the signal. In short, it runs like this:
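Read-out: fluorescent reporter mRNA fragments resolved by capillary electrophoresis after RT-PCR. Human liver HepG2 cells carried transiently transfected cis-regulated reporter constructs; chemicals incubated 24 h; gain or loss of signal fitted relative to DMSO.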

The target of assay [10] is Hypoxia-inducible factor 1-alpha (Homo sapiens) (UniProt Q16665). Description: ATG_HIF1a_CIS: Attagene CIS-FACTORIAL HepG2 Assay for human Hypoxia Inducible Factor 1 (HIF1A) (AID 2282951). The conditions noted are these: HepG2 Attagene cis-factorial HIF1a reporter transcription; actives raise or lower the signal. In short, it runs like this:
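After 24 h chemical exposure of reporter-transfected HepG2 cells, reporter cDNA was PCR-amplified, labelled by 6-FAM primer extension (2 min 95 C, 20 s 68 C, 10 min 72 C), HpaI-cut (2 h, 37 C) and analysed by CE.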

In assay [11] the target is Hepatocyte nuclear factor 6 (Homo sapiens) (UniProt Q9UBC0). The experiment in a line: ATG_HNF6_CIS: Attagene CIS-FACTORIAL HepG2 Assay for human Hepatocyte Nuclear Factor 6 (HNF6) (AID 2282952). The conditions noted are these: HepG2 Attagene cis-factorial HNF6 reporter transcription; actives raise or lower the signal. Put shortly: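 First, HepG2 cells were transfected with the multiplexed cis reporter library and dosed with chemical for 24 h. Next, RNA was reverse-transcribed, PCR-amplified and fluorescently labelled. Finally, HpaI-digested fragments were read by capillary electrophoresis.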

In assay [12] the target is Heat shock factor protein 1 (Homo sapiens) (UniProt Q00613). The experiment in a line: ATG_HSE_CIS: Attagene CIS-FACTORIAL HepG2 Assay for human Heat Shock Transcription Factor 1 (HSE) (AID 2282953). The conditions noted are these: HepG2 HSE cis-reporter, Attagene RNA transcription; actives raise or lower the signal. In short, it runs like this:
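Read-out: fluorescence of reporter-specific RT-PCR fragments separated by capillary electrophoresis. HepG2 carrying transfected cis-element reporter units; 24 h dosing; activity fitted in both directions relative to DMSO baseline.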

Assay [13] is described as follows: ATG_MRE_CIS: Attagene CIS-FACTORIAL HepG2 Assay for human Metal Responsive Element (MRE) (AID 2282954). The conditions noted are these: HepG2 MRE cis-reporter transcription, Attagene multiplex; actives raise or lower the signal. Put shortly: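 RT-PCR/capillary electrophoresis readout of reporter mRNA, 24 h post-dosing, in HepG2 cells transfected with multiplexed cis-regulated reporter constructs. Gain or loss of signal fitted bidirectionally against DMSO baseline.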

The target in assay [14] is Paired box protein Pax-6 (Homo sapiens) (UniProt P26367). The experiment in a line: ATG_Pax6_CIS: Attagene CIS-FACTORIAL HepG2 Assay for human Paired Box 6 (PAX6) (AID 2282956). The conditions noted are these: HepG2 CIS-FACTORIAL PAX6 reporter transcription, RNA readout; actives raise or lower the signal. Put shortly: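 Readout: reporter transcript fluorescence after RT-PCR and capillary electrophoresis. Cells: HepG2, transiently transfected with cis-regulated MRTUs. Exposure 24 h. Gain or loss of signal fitted bidirectionally relative to DMSO.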

Assay [15] can be described thus: ATG_SREBP_CIS: Attagene CIS-FACTORIAL HepG2 Assay for human Sterol Regulatory Element Binding (SREBP) (AID 2282962). The conditions noted are these: HepG2 Attagene cis-factorial SREBP reporter, mRNA; actives raise or lower the signal. Put shortly:
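Readout: fluorescent reporter-transcript peaks resolved by capillary electrophoresis after RT-PCR. Cells were human HepG2 carrying transfected cis-promoter reporter constructs, dosed for 24 h. Gain or loss of signal was fitted against DMSO controls.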

The nature of assay [16]: ATG_VDRE_CIS: Attagene CIS-FACTORIAL HepG2 Assay for human Vitamin D Receptor Element (VDRE) (AID 2282968). The conditions noted are these: HepG2 VDRE cis-reporter transcription, actives raise or lower the signal. In short, it runs like this: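 Transient MRTU transfection of HepG2, 24 h compound exposure. Readout: reporter transcripts via RT-PCR and capillary electrophoresis, fluorescence. Bidirectional fit vs DMSO.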

Assay [17] in a line: ATG_NRF2_ARE_CIS: Attagene CIS-FACTORIAL HepG2 Assay for human Nuclear Factor Erythroid 2 Related Factor 2 (NFR2) response to Antioxidant Response Elements (ARE) (AID 2282992). The conditions noted are these: HepG2 Attagene ARE/NRF2 reporter, transcription factor activity; actives raise or lower the signal. Put shortly: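 Readout: reporter mRNA quantified by RT-PCR plus FAM-labelled primer extension, HpaI digestion and capillary electrophoresis, 24 h after dosing transfected HepG2 cells. Gain or loss of signal is fitted bidirectionally against DMSO baseline.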

The target in assay [18] is Cellular tumor antigen p53 (Homo sapiens) (UniProt P04637). Description: ATG_p53_CIS: Attagene CIS-FACTORIAL HepG2 Assay for human p53 Transcription Factor (AID 2282994). The conditions noted are these: HepG2 p53 cis-element reporter, Attagene mRNA; actives raise or lower the signal. In short, it runs like this:
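Read-out: reporter mRNA by RT-PCR plus capillary electrophoresis with fluorescence detection. Human HepG2 liver cells carried transfected multi-reporter cis-element constructs, dosed 24 h. Gain or loss of signal fitted bidirectionally against DMSO control.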

The nature of assay [19]: ATG_XTT_Cytotoxicity: Cytotoxicity Assessment in the Attagene TRANS-FACTORIAL HepG2 Assay (AID 2283584; active means hit-call score of the fitted dose curve at least 0.9, where 1 is the maximum). Put shortly:
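HepG2 cells transiently transfected with GAL4-UAS multiple reporter units, dosed 24 h; cytotoxicity read by XTT as loss of signal versus DMSO baseline.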

A short description of assay [20]: ATG_NF_kB_CIS: Attagene CIS-FACTORIAL HepG2 Assay for human Nuclear Factor Kappa B (NF-kB) (AID 2282991). The conditions noted are these: HepG2 Attagene cis-factorial NF-kB reporter mRNA; actives raise or lower the signal. In short, it runs like this: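 Fluorescence of labelled RT-PCR products separated by capillary electrophoresis gives reporter mRNA levels from transfected HepG2 cells exposed 24 h; values are fitted in both directions relative to DMSO.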

The AC50 is the concentration at which the activity in the assay is half-maximal.

Sequence of Aryl hydrocarbon receptor (Homo sapiens) (P35869 whole entry, looked up): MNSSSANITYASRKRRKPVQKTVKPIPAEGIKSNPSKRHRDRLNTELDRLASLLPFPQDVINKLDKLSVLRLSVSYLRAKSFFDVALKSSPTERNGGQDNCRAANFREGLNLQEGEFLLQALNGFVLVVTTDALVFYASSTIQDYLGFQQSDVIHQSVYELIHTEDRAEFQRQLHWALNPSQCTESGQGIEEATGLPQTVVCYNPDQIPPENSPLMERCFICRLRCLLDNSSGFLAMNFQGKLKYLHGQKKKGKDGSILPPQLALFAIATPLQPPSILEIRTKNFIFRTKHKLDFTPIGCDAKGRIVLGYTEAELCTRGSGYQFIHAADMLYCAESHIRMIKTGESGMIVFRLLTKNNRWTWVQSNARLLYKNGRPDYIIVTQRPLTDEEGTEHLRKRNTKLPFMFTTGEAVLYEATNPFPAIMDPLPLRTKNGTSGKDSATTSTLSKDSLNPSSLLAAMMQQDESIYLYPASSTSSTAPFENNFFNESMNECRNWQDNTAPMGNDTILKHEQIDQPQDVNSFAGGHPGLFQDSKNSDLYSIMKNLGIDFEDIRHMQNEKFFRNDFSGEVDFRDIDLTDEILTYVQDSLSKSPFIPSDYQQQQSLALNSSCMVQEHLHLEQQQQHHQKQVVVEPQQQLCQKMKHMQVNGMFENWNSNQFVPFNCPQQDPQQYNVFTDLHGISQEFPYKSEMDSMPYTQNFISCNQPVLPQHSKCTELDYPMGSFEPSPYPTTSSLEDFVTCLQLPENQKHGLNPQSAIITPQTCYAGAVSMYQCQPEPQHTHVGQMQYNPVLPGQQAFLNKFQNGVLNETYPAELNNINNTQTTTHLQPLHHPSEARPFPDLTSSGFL
Sequence of Hepatocyte nuclear factor 3-beta (Homo sapiens) (Q9Y261 whole entry, looked up): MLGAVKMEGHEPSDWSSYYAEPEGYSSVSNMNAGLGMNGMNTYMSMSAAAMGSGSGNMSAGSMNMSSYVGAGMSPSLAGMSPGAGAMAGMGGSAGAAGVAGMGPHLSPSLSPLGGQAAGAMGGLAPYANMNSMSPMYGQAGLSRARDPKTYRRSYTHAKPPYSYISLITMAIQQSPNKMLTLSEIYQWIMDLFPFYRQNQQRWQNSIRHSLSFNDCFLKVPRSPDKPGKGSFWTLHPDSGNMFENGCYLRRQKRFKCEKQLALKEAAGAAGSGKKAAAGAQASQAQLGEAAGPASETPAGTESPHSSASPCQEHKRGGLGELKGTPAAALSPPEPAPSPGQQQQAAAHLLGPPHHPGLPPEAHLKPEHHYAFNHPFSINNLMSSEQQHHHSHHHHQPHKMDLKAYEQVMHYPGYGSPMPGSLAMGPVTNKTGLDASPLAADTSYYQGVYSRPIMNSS
Sequence of Hepatocyte nuclear factor 6 (Homo sapiens) (Q9UBC0 whole entry, looked up, the tested form may be a part): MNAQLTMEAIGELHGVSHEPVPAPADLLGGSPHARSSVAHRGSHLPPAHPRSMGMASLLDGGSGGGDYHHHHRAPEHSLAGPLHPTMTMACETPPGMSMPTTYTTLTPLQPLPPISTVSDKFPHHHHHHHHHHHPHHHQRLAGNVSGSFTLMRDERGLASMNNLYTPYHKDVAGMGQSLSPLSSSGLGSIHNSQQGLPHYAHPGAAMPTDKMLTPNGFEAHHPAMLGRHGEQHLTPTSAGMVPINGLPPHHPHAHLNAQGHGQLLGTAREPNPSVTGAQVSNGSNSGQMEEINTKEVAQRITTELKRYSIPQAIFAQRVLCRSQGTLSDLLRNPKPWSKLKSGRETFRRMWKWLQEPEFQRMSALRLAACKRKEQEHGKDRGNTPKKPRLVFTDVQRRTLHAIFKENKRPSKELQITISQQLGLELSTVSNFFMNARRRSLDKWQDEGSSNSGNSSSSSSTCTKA
Sequence of Paired box protein Pax-6 (Homo sapiens) (P26367 whole entry, looked up): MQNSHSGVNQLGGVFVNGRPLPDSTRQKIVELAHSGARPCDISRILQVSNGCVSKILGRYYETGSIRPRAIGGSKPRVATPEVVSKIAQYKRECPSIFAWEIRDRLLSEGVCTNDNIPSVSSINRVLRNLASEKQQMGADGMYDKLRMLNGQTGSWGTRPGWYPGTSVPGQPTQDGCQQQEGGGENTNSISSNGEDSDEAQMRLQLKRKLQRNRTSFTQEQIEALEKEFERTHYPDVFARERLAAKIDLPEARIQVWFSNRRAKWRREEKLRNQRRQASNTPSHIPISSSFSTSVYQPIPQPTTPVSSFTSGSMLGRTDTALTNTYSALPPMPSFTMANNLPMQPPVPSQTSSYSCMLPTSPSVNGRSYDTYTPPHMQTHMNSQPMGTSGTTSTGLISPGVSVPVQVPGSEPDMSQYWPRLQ
Sequence of Hypoxia-inducible factor 1-alpha (Homo sapiens) (Q16665 whole entry, looked up): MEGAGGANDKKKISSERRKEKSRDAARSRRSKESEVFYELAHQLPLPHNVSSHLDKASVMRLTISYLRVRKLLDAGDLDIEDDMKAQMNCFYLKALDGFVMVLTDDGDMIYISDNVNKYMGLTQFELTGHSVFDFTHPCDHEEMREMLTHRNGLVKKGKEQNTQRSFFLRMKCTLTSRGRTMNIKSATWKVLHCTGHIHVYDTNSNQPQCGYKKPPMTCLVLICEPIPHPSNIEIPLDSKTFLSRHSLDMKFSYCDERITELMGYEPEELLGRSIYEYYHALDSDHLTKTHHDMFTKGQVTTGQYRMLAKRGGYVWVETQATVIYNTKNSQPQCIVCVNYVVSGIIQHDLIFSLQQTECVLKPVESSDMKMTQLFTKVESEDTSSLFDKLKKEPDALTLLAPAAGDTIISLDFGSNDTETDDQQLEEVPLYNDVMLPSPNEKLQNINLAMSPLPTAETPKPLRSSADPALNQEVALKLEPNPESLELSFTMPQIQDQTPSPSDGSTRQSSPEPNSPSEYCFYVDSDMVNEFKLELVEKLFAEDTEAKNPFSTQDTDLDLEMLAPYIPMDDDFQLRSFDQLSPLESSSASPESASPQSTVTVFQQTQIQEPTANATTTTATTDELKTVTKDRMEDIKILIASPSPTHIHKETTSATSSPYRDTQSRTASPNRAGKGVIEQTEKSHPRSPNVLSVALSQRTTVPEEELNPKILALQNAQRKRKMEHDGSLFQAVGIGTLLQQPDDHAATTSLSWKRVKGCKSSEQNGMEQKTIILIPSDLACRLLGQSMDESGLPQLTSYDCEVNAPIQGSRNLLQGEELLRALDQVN
Sequence of Heat shock factor protein 1 (Homo sapiens) (Q00613 whole entry, looked up, the tested form may be a part): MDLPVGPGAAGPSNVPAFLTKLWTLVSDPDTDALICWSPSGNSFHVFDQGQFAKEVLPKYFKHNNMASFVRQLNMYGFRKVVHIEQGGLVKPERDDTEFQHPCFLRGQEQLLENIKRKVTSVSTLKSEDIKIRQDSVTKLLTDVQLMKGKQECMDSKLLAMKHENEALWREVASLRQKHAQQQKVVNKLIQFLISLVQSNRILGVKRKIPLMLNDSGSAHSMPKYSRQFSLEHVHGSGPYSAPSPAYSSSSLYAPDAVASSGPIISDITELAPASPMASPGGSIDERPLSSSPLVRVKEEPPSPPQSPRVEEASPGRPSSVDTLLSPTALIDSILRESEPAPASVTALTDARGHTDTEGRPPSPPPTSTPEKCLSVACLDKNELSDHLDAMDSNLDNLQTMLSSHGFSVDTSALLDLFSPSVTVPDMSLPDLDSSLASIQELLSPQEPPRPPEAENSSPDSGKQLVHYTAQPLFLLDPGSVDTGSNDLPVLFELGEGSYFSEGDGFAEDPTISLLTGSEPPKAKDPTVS
Sequence of Cellular tumor antigen p53 (Homo sapiens) (P04637 whole entry, looked up): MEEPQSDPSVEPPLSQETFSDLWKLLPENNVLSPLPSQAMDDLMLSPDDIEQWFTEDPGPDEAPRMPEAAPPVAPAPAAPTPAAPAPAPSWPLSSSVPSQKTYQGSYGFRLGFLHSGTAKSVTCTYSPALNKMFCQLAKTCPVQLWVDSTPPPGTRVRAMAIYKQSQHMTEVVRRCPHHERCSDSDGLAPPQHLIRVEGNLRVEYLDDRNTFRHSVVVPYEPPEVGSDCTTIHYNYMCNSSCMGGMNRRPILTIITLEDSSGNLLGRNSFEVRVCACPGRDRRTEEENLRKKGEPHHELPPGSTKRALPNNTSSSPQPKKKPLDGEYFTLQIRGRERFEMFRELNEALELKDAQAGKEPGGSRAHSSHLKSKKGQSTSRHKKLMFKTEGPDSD

In the case of `O=c1c2ccccc2c(=O)c2c1cc(Cl)c1[nH]c3c([nH]c12)c(Cl)cc1c(=O)c2ccccc2c(=O)c13`, the result in assay [1], in [2], in [4], in assay [6], in assay [7] and in assay [8] was inactive. The outcome in assay [9], in assay [10], in [11], in [12], in assay [13] and in assay [14] was inactive. Moreover, the call in [15], in assay [16], in assay [17], in assay [18] and in assay [19] was inactive. In addition, the AC50 is 33.6 µM (active) in assay [3] and 26.1 µM (active) in [5].
On to `Cc1ccc(OP(=O)(Oc2ccc(C)cc2)Oc2ccc(C)cc2)cc1` (tested in a mixture with another compound), for which the compound was classed as inactive in [1], in [2], in assay [3], in assay [4], in assay [5] and in [8]. Moreover, the compound was called inactive in assay [10], in assay [11], in assay [14], in [15], in assay [17] and in assay [18]. The compound was classed as inactive in [19]. Also, the AC50 in assay [16] is 2.35 µM (active).
Consider `Cc1ccccc1CCl`, for which the compound was classed as inactive in assay [1], in [2], in [3], in assay [4], in assay [5] and in assay [6]. The call in assay [7], in assay [8], in assay [9], in assay [10], in [11] and in [12] was inactive. Moreover, the result in assay [13], in assay [14], in assay [15], in assay [16], in [20] and in assay [17] was inactive. For the same compound, the compound was called inactive in assay [18].
On to `O=C=Nc1ccccc1`, for which the compound was classed as inactive in assay [1], in [2], in assay [4], in assay [5], in assay [6] and in assay [7]. Also, the compound was classed as inactive in assay [8], in [10], in assay [11], in assay [12], in [13] and in assay [14]. In addition, the result in assay [15], in [16], in [20], in [17] and in [19] was inactive. Further, the AC50 in assay [3] was 9.05 µM (active).
On to `N#CCCCCC#N`, for which the call in assay [1], in [2], in assay [3], in assay [4], in assay [5] and in assay [6] was inactive. For the same compound, the call in assay [7], in [8], in assay [9], in assay [10], in [11] and in [12] was inactive. Besides, the compound was classed as inactive in assay [13], in assay [14], in [15], in assay [16], in assay [17] and in assay [18]. Besides, the outcome in assay [19] was inactive.
For the compound `C#CC1(O)CCCCC1`, the result in assay [1], in assay [2], in assay [3], in [4], in assay [5] and in assay [6] was inactive. For the same compound, the result in assay [7], in assay [9], in assay [10], in [11], in [12] and in assay [13] was inactive. The result in assay [14], in assay [15], in assay [20], in assay [17], in [18] and in assay [19] was inactive.
In the case of `CC(=O)C=Cc1ccccc1`, the call in assay [1], in assay [3], in assay [7], in assay [9], in [10] and in assay [13] was inactive. Also, the result in assay [15] and in [19] was inactive. Besides, the AC50 is 128 µM (active) in assay [2]; 133 µM (active) in [4]; 74.5 µM (active) in assay [5]; 100 µM (active) in [6]; 100 µM (active) in [8]; 179 µM (active) in [11]. Further, the half-maximal activity concentration (AC50) was 152 µM (active) in [12], 100 µM (active) in assay [16], 163 µM (active) in assay [20] and 56.5 µM (active) in assay [17].
